Screening results as filed in PubChem BioAssay.
Vc quorum ag: inducers of Vibrio cholerae quorum light production without autoinducers, primary screen, BH1578 luxS cqsA deficient, single point. V. cholerae BH1578 lux reporter, luminescence, 6 h. activation, % at 18.7 µM. 350,000 tested, 0.16% active. AID 588436, 2011; in the data active = activation mostly above about 9.7%, no sharp cut-off
BioA inh: M. tuberculosis BioA enzyme inhibitors, primary screen, biochemical, plate reader, single point, HTS. 7,8-diaminopelargonic acid synthase BioA (Mycobacterium tuberculosis). purified M. tuberculosis BioA enzyme. inhibition, % at 9.99 µM. 360,000 tested, 0.096% active. AID 602481, 2012; in the data active = inhibition above about 40%
GDH-TPI counter-1: GDH-TPI coupling enzyme inhibitors, primary screen, artefact control for M. tuberculosis FBA inhibitor project, biochemical, absorbance, full deck; GDH-TPI coupled enzyme counterscreen, NADH absorbance; inhibition, % at 4.8 µM; 360,000 tested, 1.2% active; in the data active = inhibition above about 30%
Mtb FBA inh: Mtb FBA enzyme inhibitors, primary screen, biochemical, fluorescence, strain H37Rv. purified M. tuberculosis FBA, fluorescence read-out. inhibition, % at 1 µM. 360,000 tested, 2.3% active
Target sequence (P9WQA3 whole entry, looked up): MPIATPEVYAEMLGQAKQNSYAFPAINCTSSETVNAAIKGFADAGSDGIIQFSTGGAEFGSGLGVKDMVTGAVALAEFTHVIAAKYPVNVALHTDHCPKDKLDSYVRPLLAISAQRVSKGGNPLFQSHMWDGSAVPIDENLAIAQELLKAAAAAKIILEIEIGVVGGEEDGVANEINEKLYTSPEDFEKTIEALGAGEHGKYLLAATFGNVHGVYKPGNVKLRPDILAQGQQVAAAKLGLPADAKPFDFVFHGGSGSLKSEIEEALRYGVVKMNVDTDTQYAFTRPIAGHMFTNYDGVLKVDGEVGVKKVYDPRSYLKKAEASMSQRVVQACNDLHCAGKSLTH
Mtb FBA confirm: M. tuberculosis aldolase blockers, biochemical, fluorescence, strain H37Rv, confirmation | 5,600 tested, 78% active | shares compounds with Mtb FBA inh | AID 651616, 2012 | purified M. tuberculosis FBA, fluorescence read-out | inhibition, % at 1 µM
GDH-TPI counter-2: GDH-TPI coupling enzyme inhibitors, artefact control for M. tuberculosis FBA inhibitor project, biochemical, fluorescence, high throughput; inhibition, % at 1 µM; shares compounds with Mtb FBA inh; 5,600 tested, 81% active; GDH-TPI coupled enzyme counterscreen; AID 652141, 2013; in the data active = inhibition above about 10%
GDH-TPI DR: GDH-TPI coupling enzyme inhibitors, dose response, artefact control for M. tuberculosis FBA inhibitor project, biochemical, fluorescence, IC50; shares compounds with Mtb FBA inh; GDH-TPI coupled enzyme assay, artifact counterscreen; IC50, µM; 170 tested, 79% active; call rule not given here
Large screens that a line does not name were inactive (follow-up assays come after a bar, where shown). Hits are enriched below; roughly 3% of the tested compounds scored in any of these assays. Rule as the data show it, unless noted: active = inhibition above about 27%; inactive = the rest.

C[C@H](CO)N1C[C@H](C)[C@H](CN(C)Cc2ccc(Oc3ccccc3)cc2)Oc2ccc(NC(=O)Cn3cnnn3)cc2CC1=O	none (no result: Vc quorum ag, GDH-TPI counter-1, Mtb FBA inh)
Cc1nccc2c1[nH]c1ccccc12	Mtb FBA inh 94 | Mtb FBA confirm inactive | GDH-TPI counter-2 inactive
Cc1cccc(C=Nc2ccc3c4c(cccc24)CC3)c1O	Mtb FBA inh 36.5 (no result: BioA inh) | Mtb FBA confirm 54.4 | GDH-TPI counter-2 54.5
N#Cc1ccc(-c2cccs2)nc1SCc1cccnc1	Mtb FBA inh 34 | Mtb FBA confirm inactive | GDH-TPI counter-2 inactive
COc1ccc2nc(/N=C(\N)NC(=O)C(C)(C)C)nc(C)c2c1	Mtb FBA inh 46 | Mtb FBA confirm inactive | GDH-TPI counter-2 inactive | GDH-TPI DR 3.6
CCOc1ncnc2c1[nH]c1ccccc12	Mtb FBA inh 37 | Mtb FBA confirm 35 | GDH-TPI counter-2 28
O=C(COc1ccc2c3c(c(=O)oc2c1)CCC3)N1CCN(c2ccccc2)CC1	none
C[C@@H]1CN([C@@H](C)CO)C(=O)Cc2cc(NS(=O)(=O)c3ccccc3)ccc2O[C@H]1CN(C)S(=O)(=O)c1cn(C)cn1	none (no result: Vc quorum ag, GDH-TPI counter-1, Mtb FBA inh)
CN(C)CC(=O)Nc1ccc2c(c1)[C@H]1C[C@H](CC(=O)NCc3cc(F)ccc3F)O[C@H](CO)[C@H]1O2	none (no result: Vc quorum ag, GDH-TPI counter-1, Mtb FBA inh)
CN1CCN(C(=O)C[C@H]2CC[C@H]3[C@@H](COC[C@H](O)CN3Cc3ccc(Oc4ccccc4)cc3)O2)CC1	none (no result: Vc quorum ag, GDH-TPI counter-1, Mtb FBA inh)
CCCC(=O)Nc1ccc(-c2nc3cc(C)c(C)cc3o2)cc1	Mtb FBA inh 87.0 | Mtb FBA confirm 40.2 | GDH-TPI counter-2 40.0
O=C(NCc1cccnc1)c1ccc(-c2ccc(Cl)cc2)o1	Mtb FBA inh 29 (no result: BioA inh) | Mtb FBA confirm 113 | GDH-TPI counter-2 103
CC(OC(=O)c1ccc(S(=O)(=O)N2CCCCC2)cc1)C(=O)Nc1ccc(C(N)=O)cc1 (centres undefined)	none
COc1cccc(C2C3=C(CC(C)(C)CC3=O)Nc3n[nH]c(C)c32)c1 (centres undefined)	Mtb FBA inh 43 (no result: BioA inh) | Mtb FBA confirm 161 | GDH-TPI counter-2 131
C[C@H](O)C#Cc1cnc2c(c1)C(=O)N([C@@H](C)CO)C[C@@H](C)[C@@H](CN(C)C(=O)c1ccc(F)cc1)O2	none (no result: Vc quorum ag, GDH-TPI counter-1, Mtb FBA inh)
C[C@H](CO)N1C[C@H](C)[C@H](CN(C)CC2CC2)Oc2c(NS(C)(=O)=O)cccc2C1=O	none (no result: Vc quorum ag, GDH-TPI counter-1, Mtb FBA inh)
N#Cc1nnn2c1nc(N)c1c(F)cccc12	Mtb FBA inh 32.4 (no result: BioA inh) | Mtb FBA confirm 170.0 | GDH-TPI counter-2 143.4
Cc1ccc(S(=O)(=O)Nc2ccc3c(c2)C(=O)N([C@H](C)CO)C[C@H](C)[C@@H](CN(C)C(=O)C2CCCCC2)OCCCC[C@@H](C)O3)cc1	none (no result: Vc quorum ag, GDH-TPI counter-1, Mtb FBA inh)
COc1cc(C(=O)NCC2CCCO2)cc(OC)c1OC (centres undefined)	none
Cc1ccc(-c2nnc(-c3cccc4ccccc34)o2)cc1	none
Cc1c(Cc2ccccc2)c(=O)oc2cc(OCC(=O)NCC(O)c3ccccc3)ccc12 (centres undefined)	Mtb FBA inh 79.5 | Mtb FBA confirm active | GDH-TPI counter-2 active
O=C(NCCc1cn2cccnc2n1)C1CCC(=O)N(Cc2ccccc2F)C1 (centres undefined)	Mtb FBA inh 94 | Mtb FBA confirm 60 | GDH-TPI counter-2 39
CCC(=O)Nc1ccc2c(c1)C(=O)N(C)[C@H]1CC[C@@H](CC(=O)NCCc3ccccc3)O[C@H]1CO2	none (no result: Vc quorum ag, GDH-TPI counter-1, Mtb FBA inh)
Nc1c(C(=O)OCc2ccccc2)c2nc3ccccc3nc2n1Cc1cccs1	Mtb FBA inh 50.6 | Mtb FBA confirm 168.5 | GDH-TPI counter-2 149.7
Cc1ccc(-c2csc(NC(=O)CN3CC(C)OC(C)C3)n2)cc1 (centres undefined)	Mtb FBA inh 42 | Mtb FBA confirm 88 | GDH-TPI counter-2 67
CSc1nnc(-c2sc(-c3ccccc3)nc2C)n1C	BioA inh inconclusive, Mtb FBA inh 54 | Mtb FBA confirm inactive | GDH-TPI counter-2 inactive
Cc1ccn2cc(-c3cccc(NC(=O)C(C)C)c3)nc2c1	Mtb FBA inh 40 (no result: BioA inh) | Mtb FBA confirm 113 | GDH-TPI counter-2 87
COc1cc2c3cc1Oc1cc(ccc1O)C[C@@H]1c4c(cc(OC)c(O)c4Oc4ccc(cc4)C[C@H]3N(C)CC2)CCN1C	none
CCc1ccccc1N(C(=O)c1snc(C(N)=O)c1N)C(C(=O)NCC1CCCO1)c1ccc(C)o1 (centres undefined)	Mtb FBA inh 49 | Mtb FBA confirm inactive | GDH-TPI counter-2 inactive
Cc1ccc(-c2cc(C)nc3nc(N)nn23)cc1	Mtb FBA inh 83 | Mtb FBA confirm 61 | GDH-TPI counter-2 51
CC(=O)N1CCN(c2nnc(-c3ccc(C)cc3)c3ccccc23)CC1	none (no result: BioA inh)
CC(C)Oc1ccc2c3c(c(=O)oc2c1)CCC3	Mtb FBA inh 76 | Mtb FBA confirm 86 | GDH-TPI counter-2 72
O=C(Oc1ccc(-c2ccccc2)cc1)c1ccco1	none
COc1cc2cc(Oc3ccc4ccc(=O)oc4c3)c(=O)oc2cc1O	none
CCN(C(=O)c1ccc2c(OC)n(CC)nc2c1)c1ccc(OC)cc1	Mtb FBA inh 31 | Mtb FBA confirm inactive | GDH-TPI counter-2 inactive
O=C(NCC[C@H]1CC[C@H](NC(=O)C2CCC2)[C@@H](CO)O1)Nc1ccc(Cl)cc1	none (no result: Vc quorum ag, GDH-TPI counter-1, Mtb FBA inh)
Cc1ccc(S(=O)(=O)N(C)C[C@H]2OCCCC[C@@H](C)Oc3ccc(N(C)C)cc3C(=O)N([C@@H](C)CO)C[C@H]2C)cc1	none (no result: Vc quorum ag, GDH-TPI counter-1, Mtb FBA inh)
O=C(Cc1ccccc1F)c1ccc(O)cc1O	none
Cc1ccc(S(=O)(=O)Nc2ccc3c(c2)C(=O)N([C@H](C)CO)C[C@@H](C)[C@@H](CN(C)Cc2ccncc2)OCCCC[C@H](C)O3)cc1	none (no result: Vc quorum ag, GDH-TPI counter-1, Mtb FBA inh)
COc1ccc(S(=O)(=O)Nc2ccc3c(c2)C(=O)N([C@@H](C)CO)C[C@H](C)[C@H](CN(C)Cc2ccc(C(F)(F)F)cc2)OCCCC[C@H](C)O3)cc1	none (no result: Vc quorum ag, GDH-TPI counter-1, Mtb FBA inh)
CCOC(=O)C1=CN(Cc2ccc(OC)cc2)C=C(C(=O)OCC)C1c1cccs1	Mtb FBA inh 31.8 (no result: BioA inh) | Mtb FBA confirm 150.9 | GDH-TPI counter-2 136.0
CCn1cc(C(=O)NCc2ccncc2)c(=O)c2cc(F)c(N3CCN(C(=O)c4ccco4)CC3)cc21	Mtb FBA inh 41.8 | Mtb FBA confirm 35.2 | GDH-TPI counter-2 22.1
CC1CCN(c2nc3c(cc2C#N)COC(C)(C)C3)CC1	Mtb FBA inh 40 | Mtb FBA confirm 91 | GDH-TPI counter-2 63
CC=Cc1ccc2n(c1=O)C[C@@H]1[C@@H](CO)[C@H](C(=O)NCC)[C@H]2N1Cc1ccccc1 (mixture of isomers)	none (no result: Vc quorum ag, GDH-TPI counter-1, Mtb FBA inh)
O=C(O)COc1ccccc1-c1nc(-c2ccccc2)c(-c2ccccc2)[nH]1	Mtb FBA inh 87.9 | Mtb FBA confirm 53.5 | GDH-TPI counter-2 29.5
